High-throughput results deposited in PubChem by National Center for Advancing Translational Sciences (NCATS).
Most compounds without a hit are left out; they make up all but 3.6% or so of the library.
AmpC inh no detg – qHTS Inhibitors of AmpC Beta-Lactamase (assay without detergent). P00811. AmpC nitrocefin hydrolysis, absorbance 480 nm, 0.0001% Triton. Potency, µM (highest dose often 57.1 µM), for inactives: top-dose activity change, negative = inhibition, usual class: inhibitors. 330,000 compounds, 0.52% hits;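 also: plate controls were no compound for no effect and no enzyme for full effect; nearly all actives have a fitted effect of over 20% in size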
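AmpC (5.3 nM in the dispensed reagent) in 20 mM phosphate pH 7.0 with 0.01% (detergent screen) or 0.0001% Triton X-100 was preincubated with compounds for 15 min at room temperature. Nitrocefin was then added from an 800 uM solution, and hydrolysis was followed at 480 nm.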
Sm TGR inh – qHTS Assay for the Inhibitors of Schistosoma Mansoni Peroxiredoxins | Schistosoma mansoni thioredoxin glutathione reductase (TGR), Q962Y6 | purified TGR, DTNB reduction, TNB absorbance 405 nm | Potency, µM (doses to about 114 µM), without a hit: at the highest dose activity change, negative = inhibition, usual class: inhibitors | 360,000 compounds, 3% hits | AID 485364, 2010; also: nearly all actives have a fitted effect of over 60% in size
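TGR 20 nM + NADPH 100 uM (dispensed conc.), cpd preinc 15 min RT; start with NADPH (500 uM addition) then DTNB (15 mM addition). Kinetic TNB absorbance, 405 nm filter. Four-parameter Hill fit across titration.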
Giardia FBPA inh-1 – qHTS Assay for Inhibitors of Fructose-1,6-bisphosphate Aldolase from Giardia Lamblia; Potency, µM (series often up to 59.6 µM), inactives show at the highest dose activity, negative = inhibition, actives largely listed as inhibitors; purified Giardia FBPA; A8B2U2; 290,000 compounds, 0.71% hits; also: nearly all actives have a fitted effect of over 55% in size
Target sequence (A8B2U2 whole entry, looked up): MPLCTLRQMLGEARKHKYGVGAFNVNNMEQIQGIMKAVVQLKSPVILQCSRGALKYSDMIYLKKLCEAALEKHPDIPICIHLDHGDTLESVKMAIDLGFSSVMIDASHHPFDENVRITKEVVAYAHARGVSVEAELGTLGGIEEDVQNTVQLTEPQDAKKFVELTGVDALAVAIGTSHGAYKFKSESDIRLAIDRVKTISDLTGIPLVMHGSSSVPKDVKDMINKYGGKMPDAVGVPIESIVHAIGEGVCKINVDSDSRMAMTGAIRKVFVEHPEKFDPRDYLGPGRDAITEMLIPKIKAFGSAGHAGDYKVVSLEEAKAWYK
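40 nM FBPA preincubated 10 min at RT with compound (up to 57.5 uM final), then substrate plus GAPDH/TPI/NAD/arsenate coupling and diaphorase/resazurin added. Fluorescence read after 20 min at RT, 525/598 nm.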
AmpC detergent – qHTS Inhibitors of AmpC Beta-Lactamase (assay with detergent); AmpC hydrolysis of nitrocefin, absorbance 480 nm, 0.01% Triton; Potency, µM (doses to about 114 µM), for the others: at the top dose activity change, negative = inhibition, most hits filed as inhibitors; 370,000 compounds, 0.041% hits; AID 485294, 2010;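 also: 0% = no-compound wells and -100% = no-enzyme wells; nearly all actives have a fitted effect of over 25% in size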
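20 mM phosphate pH 7.0 + 0.01% (detergent screen) or 0.0001% Triton X-100; 5.3 nM AmpC reagent; cpd preinc 15 min RT; nitrocefin (800 uM stock) to start; A480 q20 s × 4 min; Activity was normalised to no-enzyme and no-compound control wells.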
Giardia growth – qHTS Assay for Inhibitors of Fructose-1,6-bisphosphate Aldolase from Giardia Lamblia: Giardia lamblia growth inhibition; Giardia lamblia trophozoite growth inhibition; AID 2785, 2010; Potency, µM (highest dose often 57.5 µM), for inactives: at the top dose activity change, negative = inhibition, actives largely listed as inhibitors; shares compounds with Giardia FBPA inh-1; 1,500 compounds, 5% hits;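 also: trophozoites exposed to compound for 48 h at 37 °C; nearly all actives have a fitted effect of over 70% in size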
Mammalian tox – qHTS Assay for Inhibitors of Fructose-1,6-bisphosphate Aldolase from Giardia Lamblia: Mammalian cellular toxicity; shares compounds with Giardia FBPA inh-1; mammalian cell viability counter-screen, qHTS; Potency, µM (highest dose often 57.5 µM), for inactives: at the top dose viability change, negative = toxicity, usual class: inhibitors; 1,500 compounds, 4% hits;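 also: Chinese hamster ovary cells used as mammalian cytotoxicity surrogate; viability measured as cellular ATP by luminescence; compound exposure lasted 48 h before reading; nearly all actives have a fitted effect of over 60% in size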
Giardia FBPA inh-2 – qHTS Assay for Inhibitors of Fructose-1,6-bisphosphate Aldolase from Giardia Lamblia: Primary screen confirmation | purified Giardia aldolase enzyme activity, qHTS | Potency, µM (highest dose often 57.5 µM), for the others: at the highest dose activity change, negative = inhibition, hits mostly inhibitors | 1,500 compounds, 5% hits | shares compounds with Giardia FBPA inh-1; also: nearly all actives have a fitted effect of over 45% in size
Rabbit aldolase – qHTS Assay for Inhibitors of Fructose-1,6-bisphosphate Aldolase from Giardia Lamblia: Rabbit FBPA Selectivity; shares compounds with Giardia FBPA inh-1; AID 2794, 2010; 1,500 compounds, 4% hits; Rabbit muscle FBPA enzyme inhibition, selectivity counter-screen; Potency, µM (titrated, usually from 57.5 µM), for inactives: at the highest dose activity, negative = inhibition, actives largely listed as inhibitors; also: nearly all actives have a fitted effect of over 60% in size
Target sequence (P00883 whole entry, looked up): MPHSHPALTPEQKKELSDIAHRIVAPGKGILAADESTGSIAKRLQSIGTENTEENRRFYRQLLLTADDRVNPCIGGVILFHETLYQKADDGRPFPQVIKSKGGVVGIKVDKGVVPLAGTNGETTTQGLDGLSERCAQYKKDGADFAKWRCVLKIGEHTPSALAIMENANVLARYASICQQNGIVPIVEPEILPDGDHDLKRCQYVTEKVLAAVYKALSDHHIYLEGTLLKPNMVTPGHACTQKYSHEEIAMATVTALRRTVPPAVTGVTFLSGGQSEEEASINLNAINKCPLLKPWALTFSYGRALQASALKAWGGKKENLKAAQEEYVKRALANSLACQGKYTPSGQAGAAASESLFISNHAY
GAPDH counter – qHTS Assay for Inhibitors of Fructose-1,6-bisphosphate Aldolase from Giardia Lamblia: Coupling assay counterscreen confirmation; shares compounds with Giardia FBPA inh-1; GAPDH coupling enzyme counterscreen, biochemical, qHTS; Potency, µM (highest dose often 57.5 µM), for inactives: top-dose activity change, negative = inhibition, most hits filed as inhibitors; 1,500 compounds, 6% hits; AID 2795, 2010; also: nearly all actives have a fitted effect of over 55% in size
* = called active by the depositor; ? = inconclusive; nt = no result given; [ ] = dose if it differs, or a comment. Calls follow the shape of the dose curve; as a rule, active = well fitted curve in the direction sought with a large enough effect; inconclusive = small, poorly fitted or top-dose-only effect, or another doubt; inactive = no such curve, though single readings can be large; an effect the other way counts as inactive or inconclusive. Unless noted, % is scaled to controls: 0 for no effect and ±100 for the full control effect; potency is read from the fitted curve at half-maximal effect.

SMILES	AmpC inh no detg	Sm TGR inh	Giardia FBPA inh-1	AmpC detergent	Giardia growth	Mammalian tox	Giardia FBPA inh-2	Rabbit aldolase	GAPDH counter
O=C(N/N=C/c1cccnc1)c1cc(O)c(O)c(O)c1	-19%	-32%	10µM*	0%	?	6%	-25%	-20%	-8%
O=C(NCc1ccccc1F)c1cc(=O)[nH]c2ccccc12	-12%	-9%	4%	-12%	nt	nt	nt	nt	nt
O=S(=O)(NCCNS(=O)(=O)c1cccs1)c1cccs1	-14%	-23%	-3%	-12%	nt	nt	nt	nt	nt
CN(CCc1ccccn1)Cc1ccc(Cl)cc1Cl	-13%	0%	18µM*	-11%	23%	5%	2%	0%	13%
CC1=NN(c2ccccc2)C(=O)/C1=C/C=C/c1ccccc1	-27%	-11%	-5%	-11%	nt	nt	nt	nt	nt
COc1ccc2c(c1OC)C(=O)N(c1nc(SC)n[nH]1)C2=O	-21%	-3%	16µM*	?	19%	6%	-2%	2%	-18%
CC1=C(C(=O)Nc2ccccc2)C(CC(C)C)n2nc(SCc3ccccc3C)nc2N1 (stereo unspecified)	nt	-4%	nt	15%	nt	nt	nt	nt	nt
Cc1ccc(CNC(=O)CSc2nc3ccccc3[nH]2)cc1	-19%	-2%	13µM*	0%	39%	3%	4%	8%	-9%
Cc1oc(C)c2c(=O)cc(-c3ccc4c(c3)OCO4)cc(OC(=O)c3cccc(Br)c3)c12	nt	?	nt	-4%	nt	nt	nt	nt	nt
CCCC(=O)NC(c1ccco1)c1cc([N+](=O)[O-])c2cccnc2c1O (stereo unspecified)	-18%	28µM*	7.1µM*	-7%	?	-7%	-28%	-25%	?
N#CC1=C(N)Oc2c(O)cc3ccccc3c2C1c1ccsc1 (stereo unspecified)	-40%	-5%	18µM*	-6%	7%[10.4 µM]	0%	?	?	?
CCOC(=O)CCCCC(=O)c1[nH]c(=O)[nH]c1CSc1nnc2c3cc(Br)ccc3n(C)c2n1	-15%	-36%	-6%	-12%	nt	nt	nt	nt	nt
Cc1[nH]c2ccccc2c1/C=N/Nc1ccccn1	-12%	-14%	-3%	4%	nt	nt	nt	nt	nt
COc1cc(/C=N/NC2=NS(=O)(=O)c3ccccc32)cc(OC)c1OC	-27%	-2%	7.9µM*	6%	-14%	6%	13%	8%	6%
COc1ccc(S(=O)(=O)N2CCC(N3CCN(Cc4ccccc4)CC3)CC2)cc1	13%	-27%	13µM*	3%	63%	-2%	5%	2%	16%
CN(C1=C(NC(=O)c2ccccc2)C(=O)c2ccccc2C1=O)C1CCS(=O)(=O)C1 (stereo unspecified)	-40%	?	0.63µM*	-12%	25µM*	40µM*	?	?	6.3µM*
O=C(O)c1ccc(NCCc2ccc(Cl)cc2)c([N+](=O)[O-])c1	-20%	-1%	15%	4%	nt	nt	nt	nt	nt
CC(C)(C)OC(=O)NCCCC1=CC2=CC(=O)C(C)(OC(=O)c3ccc(Cl)nc3)C(=O)C2=CO1 (stereo unspecified)	nt	nt	-30%	nt	nt	nt	nt	nt	nt
O=C(N/N=C/c1ccccn1)c1cccc(S(=O)(=O)N2CCCC2)c1	-8%	7%	16µM*	8%	4%[10.4 µM]	5%	6%	7%	0%
Cc1ccc(C)c(NC(=S)Nc2ncccc2C)c1	-8%	-23%	?	4%	nt	nt	nt	nt	nt
COc1ccc(S(=O)(=O)N2CC(O)C[C@H]2C(=O)OCC(=O)N2CCCCCC2)cc1 (stereo partly specified)	-6%	7%	-1%	-13%	nt	nt	nt	nt	nt
Cn1cccc1/C=N/NC(=O)c1cc2ccccc2cc1O	?	-3%	?	-6%	nt	nt	nt	nt	nt
COc1ccc(Cc2n[nH]c(=S)n2N)cc1OC	-26%	nt	13µM*	-2%	-6%	-1%	-4%	6%	3%
CCOC(=O)c1ccc(NC2=CC(=O)C(=O)c3ccccc32)cc1	-21%	2%	nt	-7%	nt	nt	nt	nt	nt
O=c1c2cc(NC(=S)N3CCCC3)ccc2nc2n1CCCCC2	-9%	9%	0%	-1%	nt	nt	nt	nt	nt
SMILES	AmpC inh no detg	Sm TGR inh	Giardia FBPA inh-1	AmpC detergent	Giardia growth	Mammalian tox	Giardia FBPA inh-2	Rabbit aldolase	GAPDH counter
NC(=O)c1cccc2c1-c1ccccc1/C2=N/NC(N)=S	-15%	-9%	11µM*	-1%	-23%	-28%	-3%	0%	9%
COc1ccc(N(C(C)C(=O)N2CCC(Cc3ccccc3)CC2)S(C)(=O)=O)cc1 (stereo unspecified)	163%	nt	-6%	6%	nt	nt	nt	nt	nt
Cn1ccc2cc(S(=O)(=O)N3CCC(C(=O)NCCc4ccccc4)CC3)ccc21	nt	-3%	nt	-6%	nt	nt	nt	nt	nt
Nc1c2c(nc3ccc(Br)cc13)N(C1CCCCC1)CC2	-28%	-19%	18µM*	-15%	5µM*	-28%	-4%	-4%	-10%
CCN(CC)CCCn1c(-c2ccccc2)nc2c(N3CCOCC3)nc(C)nc21	nt	nt	1%	nt	nt	nt	nt	nt	nt
O=C(CN1C(=O)NC2(CCCCCC2)C1=O)N1CCN(c2ccccc2)CC1	-10%	0%	nt	-13%	nt	nt	nt	nt	nt
CCCn1cnc2c(=S)nc(N)[nH]c21	-12%	5%	4.5µM*	-6%	2%[38.3 µM]	-2%	?	2%	-15%
O=C(c1ccc(Br)o1)N1CCN(Cc2ccccc2Cl)CC1	49%	?	3%	?	nt	nt	nt	nt	nt
c1ccc(-c2ccccc2OCCOCCN2CCNCC2)cc1	31%	nt	20µM*	-5%	?	6%	-3%	3%	-16%
C=C1C[C@H](OC(=O)C(C)(O)CCl)C2C(=C)C(=O)O[C@@H]2C2C1C[C@H](O)[C@]2(O)CCl (stereo partly specified)	nt	nt	0%	nt	nt	nt	nt	nt	nt
CN(Cc1ccco1)S(=O)(=O)c1nnc(NC(=O)c2ccc(F)cc2)s1	-20%	0%	20µM*	?	7%[10.4 µM]	8%	?	32µM*	20µM*
